In PubChem BioAssay AID1460 (National Center for Advancing Translational Sciences (NCATS), 2008):
The campaign covered roughly 270,000 compounds. About 5,800 (2.1%) were called active. Inconclusive results (about 16%) are left out. The call rests on the fitted dose curve; in most records, active means well fitted inhibition curve with a large enough effect; inconclusive means small, poorly fitted or top-dose-only effect; inactive means flat fitted curve, though single readings scatter. Shown is part of a subset that was picked to be rich in actives. A call without a number means that no potency is given here.

target: Microtubule-associated protein tau (Homo sapiens) (UniProt P10636); test: qHTS for Inhibitors of Tau Fibril Formation, Thioflavin T Binding; details: recombinant tau K18 P301L (four-repeat tau fragment), heparin-induced fibrillization, ThT fluorescence; series mostly up to 57.4 µM; further: nearly all actives have a fitted effect of over 55% in size
Sequence (P10636 561-689 P618L limits assumed): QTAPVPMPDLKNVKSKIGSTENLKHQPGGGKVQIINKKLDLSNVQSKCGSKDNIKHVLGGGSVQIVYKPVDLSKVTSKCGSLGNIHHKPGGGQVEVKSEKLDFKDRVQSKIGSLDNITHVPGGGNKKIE
Summary of the method: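 In this qHTS, human K18 P301L tau is incubated with compound and heparin for 6 hr at 37 C, and Thioflavin T fluorescence then reports fibril load.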
Potency means the concentration at half of the fitted maximal effect.

How did the Potency turn out when Cc1ccc(S(=O)(=O)c2cn(Cc3ccccc3)c3cc(N4CCCC4)c(F)cc3c2=O)c(C)c1 was run?
Its Potency is “inactive”.

COc1ccccc1Cc1nc2ccccc2nc1SCC(=O)N1CCCc2ccccc21 was tested. Which Potency did it give?
The Potency was “inactive”.

How did the Potency turn out when Cc1ccccc1CNC(=O)C1CCCN(S(=O)(=O)N(C)c2ccc(F)cc2)C1 (centres undefined) was run?
The Potency was “inactive”.

For CCN1CCN(c2ccc([N+](=O)[O-])cc2C(=O)c2ccc(Cl)cc2)CC1, which Potency is on record?
The Potency was “inactive”.

Which Potency does the source give for COC(OC)c1ccnc(SCc2ccccc2Cl)n1 here?
Its Potency is “inactive”.

For O=C(Nc1nnc(SCc2ccccc2)s1)c1ccco1, which Potency is on record?
The Potency was “inactive”.

Cc1noc(/C=C/N(C)C)c1S(=O)(=O)N1CCCC(C(=O)Nc2cccc(F)c2)C1 (centres undefined) was tested. Which Potency did it give?
Its Potency is “inactive”.

How did the Potency turn out when CCN1C(=O)/C(=C2\SC(N3CCCCC3)=NC2=O)c2ccccc21 was run?
The Potency was 11.2 µM (active).

How did the Potency turn out when COc1ccc(Cc2nc3ccc(C(=O)NCc4ccccc4Cl)cc3o2)cc1 was run?
Its Potency is “inactive”.

For CCCC(=O)Nc1ccc(C(=O)N/N=C/c2ccc[nH]2)cc1, which Potency is on record?
The Potency was 15.8 µM (active).

Which Potency does the source give for Cc1ccnc(Nc2nc3ccccc3s2)n1 here?
Its Potency is “inactive”.

How did the Potency turn out when COc1ccc(NC(=O)c2cc3cc(C)ccc3n2C)cc1 was run?
Its Potency is “inactive”.

Which Potency does the source give for Cc1ccc2c(c1)N(C(=O)CCC(=O)NCc1ccccc1F)CC(C)O2 (centres undefined) here?
The Potency was “inactive”.

With COc1cccc(-n2ccn(CC(=O)NCc3ccc(C)cc3)c(=O)c2=O)c1 as the compound, how does the Potency read?
Its Potency is “inactive”.

How did the Potency turn out when CCN(CC)c1ccc2c(Nc3ccccc3)c(C=O)c(=O)oc2c1 was run?
Its Potency is “inactive”.

For O=C(Nc1ccc(Br)cc1)c1ccc(Br)c(S(=O)(=O)NCc2ccccc2)c1, which Potency is on record?
The Potency was “inactive”.

C=CS(=O)c1sc(Cl)c(N2CCOCC2)c1[N+](=O)[O-] (centres undefined) was tested. Which Potency did it give?
The Potency was 8.91 µM (active).

For O=C(Nc1ccccc1Cl)/C(Cl)=C(\Cl)S(=O)c1ccccc1 (centres undefined), which Potency is on record?
The Potency was 2.82 µM (active).

For O=C(CCCN1C(=O)/C(=C\c2ccccc2)SC1=S)Nc1ccccc1O, which Potency is on record?
The Potency was “inactive”.

Which Potency does the source give for Cc1cc(C(=O)N/N=C/c2ccc(O)c([N+](=O)[O-])c2)c(C)n1-c1ccc(F)cc1 here?
Its Potency is 14.1 µM (active).

Which Potency does the source give for CSc1ccc(S(=O)(=O)NC2CCCCC2)cc1 here?
The Potency was “inactive”.

How did the Potency turn out when Cc1c(C(=O)N2CCCC2)oc2c1-c1nn(CC(=O)NCc3ccc(OC(C)C)cc3)cc1CC2 was run?
Its Potency is “inactive”.

With CCCN(CCC)S(=O)(=O)c1ccc(C(=O)Nc2sc3c(c2C(=O)OC)CCN(CC)C3)cc1 as the compound, how does the Potency read?
The Potency was “inactive”.

How did the Potency turn out when Cc1ccc(-n2ncc(C(=O)N(C)Cc3ccccc3)c2-n2cccc2)cc1 was run?
The Potency was “inactive”.

Oc1ccc(CNc2ccccc2O)cc1 was tested. Which Potency did it give?
Its Potency is 14.1 µM (active).

With O=C(NCCc1c[nH]c2ccccc12)C(=O)NCC1CCCO1 (centres undefined) as the compound, how does the Potency read?
Its Potency is “inactive”.

How did the Potency turn out when COc1ccc(C2=NN(c3nc4ccccc4s3)C(=O)C2)cc1 was run?
Its Potency is 10 µM (active).

How did the Potency turn out when Cc1cccc(-n2c(=O)c3c(c4cc(C)ccc4n3C)n(CC(=O)Nc3ccccc3Cl)c2=O)c1 was run?
The Potency was “inactive”.

CCOc1ccc(N(CC)S(=O)(=O)N2CCCC(C(=O)NCc3ccc(SC)cc3)C2)cc1 (centres undefined) was tested. Which Potency did it give?
Its Potency is “inactive”.
